# In the library only some 3.7% were active in any assay of this set; here they are far more common.
# GPR32 ag: qHTS for Agonists of Human Resolvin D1 Receptor DRV1. Probable G-protein coupled receptor 32 (Homo sapiens), O75388. CHO-K1 GPR32 beta-arrestin PathHunter luminescence, 90 min; zero percent set by DMSO-only wells. activation, % at 76.9 µM. hit rate 2.5% among 48,000;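 active = activation of at least 60% and not above a set upper limit, about 1 call in 100 departs from these limits; inconclusive = activation of 40% to 60%, or above that upper limit; inactive = activation under 40%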
# Target sequence (O75388 whole entry, looked up): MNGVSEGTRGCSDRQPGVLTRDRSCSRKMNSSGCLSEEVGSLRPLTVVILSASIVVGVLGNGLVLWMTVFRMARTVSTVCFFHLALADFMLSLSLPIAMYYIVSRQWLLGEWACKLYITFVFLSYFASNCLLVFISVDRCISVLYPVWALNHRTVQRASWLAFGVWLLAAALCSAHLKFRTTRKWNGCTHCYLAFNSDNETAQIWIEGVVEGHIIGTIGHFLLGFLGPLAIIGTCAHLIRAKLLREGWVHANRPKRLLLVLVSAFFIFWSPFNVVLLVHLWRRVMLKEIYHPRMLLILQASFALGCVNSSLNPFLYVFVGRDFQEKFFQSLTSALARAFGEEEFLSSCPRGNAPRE
#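 Step 1: seed CHO-K1 GPR32 beta-arrestin cells, 2,500/well, overnight at 37 °C. Step 2: add compounds, 90 min at 37 °C. Step 3: detection reagent, 1 h ambient, then luminescence.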
# HTT-AS promoter: Primary qHTS for Identification of Small Molecule Activators of Huntingtin-Antisense Promoter Activity; AID 1508624, 2021; hit rate 0.24% among 48,000; Potency, µM (top dose mostly 57.5 µM), most hits filed as activators; HEK293 HTT-AS promoter firefly luciferase reporter, 24 h; response scale: percent change from vehicle, -100% = no light; note: nearly all actives have a fitted effect of over 55% in size
#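 HEK293 cells carrying firefly luciferase reporters were seeded at 2,500 per well in Opti-MEM and cultured for 24 h. They were then treated with compounds at up to 57.5 uM final for 24 h at 37 degrees C before Dual-Glo luminescence readout.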
# HTT promoter inh: Primary qHTS for Identification of Small Molecule Inhibitors of Huntingtin Promoter Activity; HEK293 HTT promoter firefly luciferase reporter, 24 h; Potency, µM (titrated, usually from 57.5 µM), usual class: inhibitors; hit rate 0.93% among 48,000; AID 1508623, 2021; note: nearly all actives have a fitted effect of over 50% in size
#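 HEK293 cells carrying firefly luciferase reporters were seeded at 2,500 per well in Opti-MEM and cultured for 24 h. They were then treated with compounds at up to 57.5 uM final for 24 h at 37 degrees C before Dual-Glo luminescence readout.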
# Numbers stand for hits; . = inactive; ? = inconclusive; / = no result given; [ ] = dose if it differs, or a comment. Unless noted, calls come from the whole dose curve; as a rule, active = well fitted curve in the direction sought with a large enough effect; inconclusive = small, poorly fitted or top-dose-only effect, or another doubt; inactive = no such curve, though single readings can be large; an effect the other way counts as inactive or inconclusive.
SMILES,GPR32 ag,HTT-AS promoter,HTT promoter inh
Cc1ccc(-n2ccnc(NCCc3ccc(S(N)(=O)=O)cc3)c2=O)c(C)c1,80.5,.,?
Cc1ccc(NC(=O)C(=O)NCc2ccco2)cc1,.,5.01µM,.
FC(F)(F)c1ccc(Nc2nc3ccc(Oc4ccnc(-c5ncc(C(F)(F)F)[nH]5)c4)cc3[nH]2)cc1,/,.,?
CCCOc1ccc(C(=O)Nc2ccc(NC(=O)c3ccccc3)c(Br)c2)cc1,.,.,?
CN(C/C=C/c1ccccc1)Cc1cccc2ccccc12,117.5,.,.
CC1(C)CNc2cc(NC(=O)c3cccnc3NCc3ccncc3)ccc21,/,.,.
CC(=O)c1ccc(N2CCN(C(=O)C3CCCN(S(=O)(=O)c4ccc(Br)s4)C3)CC2)cc1 (stereo unspecified),.,.,.
COc1ccc(Br)cc1CNC(=O)c1nn(-c2ccc(C)cc2)c(=O)c2c1c1ccccc1n2C,.,.,.
COc1ccc(-c2ccc3c(N4CCOCC4)nc(N4C[C@@H](C)O[C@@H](C)C4)nc3n2)cc1CO,/,.,?
Cc1ccc2nc(-c3ccc(C)c(NC(=O)CSc4ccc(Cl)cc4)c3)oc2c1,.,6.3µM,.
Cc1cc(OCCn2c(C3CC(=O)N(Cc4ccc(F)cc4)C3)nc3ccccc32)ccc1Cl (stereo unspecified),.,.,?
Cc1ccc(CN2CCCn3nc(C(=O)NCCc4ccc(Cl)cc4)cc3C2=O)cc1,115,.,?
COc1cccc(NS(=O)(=O)c2ccc3[nH]cc(C(=O)NC4CCCCC4)c(=O)c3c2)c1,103.4,.,?
C=CC1=C(C(=O)O)N2C(=O)[C@@H](NC(=O)C(=NO)c3csc(N)n3)[C@H]2SC1,/,.,.
CN(C)CCOc1ccc(C(=C(CCCl)c2ccccc2)c2ccccc2)cc1,/,.,.
Cc1ccc(Cl)cc1N1CCN(C(=O)c2sc3nc4n(c(=O)c3c2C)CCC4)CC1,.,.,.
O=C(O)CN(CCOCCOCCN(CC(=O)O)CC(=O)O)CC(=O)O,.,.[0.74 µM],.[0.739 µM]
CCc1ccccc1NC(=O)CSc1nnc(COc2ccccc2Cl)o1,69,.,?
CCOc1ccccc1NC(=O)COC(=O)CC(C)(C)CC1=NS(=O)(=O)c2ccccc2N1,83,.,?
Cc1ccc(CSc2cn(CCNC(=O)c3cccs3)c3ccccc23)cc1,.,.,?
Cc1ccc(C(=O)NCC(c2cccs2)S(=O)(=O)c2cccs2)cc1 (stereo unspecified),74,.,?
CCCCOC(=O)c1ccc(NC(=O)c2ccc3c(c2)CCN3S(=O)(=O)c2ccccc2)cc1,.,.,?
CC(C)OC(=O)[C@H](C)N[P@](=O)(OC[C@H]1O[C@@H](n2ccc(=O)[nH]c2=O)[C@](C)(F)[C@H]1O)Oc1ccccc1,/,.,.
Cc1cc(N2CCN(C)CC2)nc2ccc(NC(=O)Nc3cccc(Cl)c3)cc12,93.5,.,.
COc1cc2nc(NC(=O)c3ccc(S(=O)(=O)N4CCc5ccccc54)cc3)sc2cc1OC,.,.,12.6µM
SMILES,GPR32 ag,HTT-AS promoter,HTT promoter inh
Cc1ccc(NC(=O)c2ccc3snnc3c2)cc1Cl,95.1,?,.
CCc1ccc(CN(Cc2cn[nH]c2-c2ccc(OC)cc2)C(=O)Nc2ccc(Br)cc2)cc1,.,.,14.1µM
CC(C)(C)c1ccc(C(=O)NCC(c2cccs2)S(=O)(=O)c2cccs2)cc1 (stereo unspecified),.,.,?
NC1=N[C@@]2(c3cc(NC(=O)c4ccc(F)cn4)ccc3F)COC[C@@H]2CS1,/,.,.
COc1ccc(Cl)cc1NC(=O)Cn1nnc(C(=O)NCc2ccc3c(c2)OCO3)c1N,112.3,.,?
COc1ccc(C2NC(=O)N(C)C3=C2C(=O)N(c2cccc(Cl)c2)C3)cc1 (stereo unspecified),.,.,.
CCCCC(=O)Nc1cccc(-c2nc3ccccc3s2)c1,91.8,?,.
Cc1c(-c2ccc(O)cc2)n(Cc2ccc(OCCN3CCCCCC3)cc2)c2ccc(O)cc12,.,.,?
O=S(=O)(Nc1ccc(Br)cc1)c1ccc2nc(-c3ccccc3)[nH]c2c1,?,.,?
CCOc1ccccc1C(=O)Nc1ccc2nc3c(c(Nc4ccc(OC)c(OC)c4)c2c1)CCCC3,.,.,?
O=C(CCS(=O)(=O)c1cccs1)Nc1ccc(C(=O)Nc2cccc(Cl)c2)cc1,65.3,.,.
O=C(Nc1cccc(Nc2ncc(Br)c(NCCc3cnc[nH]3)n2)c1)N1CCCC1,/,.,?
Cc1ccc(NC(=O)c2oc3c(c2C)-c2[nH]ncc2CC3)c(Cl)c1,.,2.24µM,.
O=C(NCCn1cc(SCc2ccccc2Cl)c2ccccc21)c1cccs1,.,.,?
CCc1ccccc1N1CC(c2nc3ccccc3n2CCOc2ccc(Cl)c(C)c2)CC1=O (stereo unspecified),77.1,.,?
Cc1cc(NC(=O)CCc2nc3cccnc3n2-c2ccccc2)ccc1Br,65.8,.,?
O=C(O)c1ccc(-c2c[nH]c3ncc(-c4ccccc4)cc23)cc1C1CCCC1,/,.,.
Cc1c(Cl)cccc1NS(=O)(=O)c1ccc(-c2cnc(C3CC3)o2)cc1,.,.,?
Cc1nc2c([nH]1)CCN(C(=O)c1ccc(NC(=O)c3ccccc3-c3ccccc3)cc1)c1ccccc1-2,/,.,.
CCCCC(CC)CNC(=O)CCCc1nnc2n(CCC)c(=O)c3sccc3n12 (stereo unspecified),80,.,.
COc1ccc(-n2c(SCC(=O)N3CCCc4ccccc43)nc3c([nH]c4ccccc43)c2=O)cc1,.,.,.
COc1ccccc1OC(C)C(=O)Nc1cccc(-c2nc3ccccc3s2)c1 (stereo unspecified),.,.,.
O=C(Nc1onc2c1CCCC2)c1ccc(Cl)cc1,.,?,.
COc1cc(C2Nc3ccccc3-c3nnc(SCc4ccc(Cl)cc4)nc3O2)ccc1OCC(=O)O (stereo unspecified),?,.[11.5 µM],.[11.5 µM]
COc1ccc2cc(-c3nc(-c4ccc(S(C)=O)cc4)[nH]c3-c3ccncc3)ccc2c1 (stereo unspecified),/,.,.
CCCS(=O)(=O)Nc1ccc(F)c(C(=O)c2c[nH]c3ncc(-c4ccc(Cl)cc4)cc23)c1F,/,.,?
CCSc1nn(CC(=O)Nc2cccc(Cl)c2)c(N)c1S(=O)(=O)c1ccc(OC)cc1,?,.,?
Cc1ccc(Nc2nc(N)nc(CSc3nc4ccccc4s3)n2)cc1,83,.,.
COc1cc(NS(=O)(=O)c2cnc(N)nc2)cc(OC)c1,.,.,.

# Screening data deposited in PubChem BioAssay by National Center for Advancing Translational Sciences (NCATS).
